Measurements as given in PubChem BioAssay AID624255 (Broad Institute, 2012).
The whole screen tested about 77,000 compounds, of which about 4,600 (6%) were called active. Inconclusive results (about 1%) are left out.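 Rule for the calls: active = mean inhibition above about 93%, with at least 55% of replicates each passing it (limit read from the data, passing the limit was not always enough); inconclusive = only one of those two conditions holds; inactive = neither condition holds.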 The list comes from a sample in which actives are over-represented; it also holds similar structures and randomly drawn compounds.

Assay: T. cruzi intracellular proliferation inhibitors, primary screen, cell-based, beta-gal Tulahuen parasites, NIH3T3 host, luminescence (AID 624255)
Conditions: T. cruzi beta-gal in NIH3T3, GalScreen luminescence, 90 h; at 8.34 µM; active compounds read high

inhibition, inactive:
C[C@@H]1CN([C@@H](C)CO)S(=O)(=O)c2ccc(C#CCC3CCCC3)cc2O[C@@H]1CN(C)C 2.02%
CN(C)C(=O)C[C@@H]1CC[C@H]2[C@@H](COC[C@H](O)CN2C(=O)c2ccncc2)O1 24.8%
CO[C@H]1CN(C)C(=O)c2cc(NC(=O)C3CC3)ccc2OC[C@@H](C)N(CCc2ccccc2)C[C@H]1C 11.1%
CCC(=O)N(C)C[C@H]1Oc2cc(C#CC3CC3)ccc2S(=O)(=O)N([C@H](C)CO)C[C@H]1C -39.9%
O=C([C@@H]1[C@@H](CO)[C@@H]2Cn3c(ccc(-c4ccccc4F)c3=O)[C@H]1N2C(=O)C1CCC1)N1CCCCC1 -49%
O=C(C[C@H]1C[C@H]2c3cc(NC(=O)CC4CC4)ccc3O[C@H]2[C@H](CO)O1)NCc1cc(F)ccc1F -48.8%
C[C@@H]1CCCCO[C@@H](CN(C)C(=O)NC2CCCCC2)[C@@H](C)CN([C@@H](C)CO)C(=O)c2cc(NC(=O)C3CCCCC3)ccc2O1 69.2%
CO[C@H]1CN(C)C(=O)c2cc(NC(=O)C3CCC3)ccc2OC[C@H](C)N(C)C[C@H]1C 17%
CC(C)C#Cc1cnc2c(c1)C(=O)N([C@@H](C)CO)C[C@@H](C)[C@H](CN(C)C(=O)CCN1CCCCC1)O2 15%
O=C(Cc1ccccc1)N1CC[C@@H]2[C@H](CO)Nc3ccc(-c4ccccc4)cc3[C@@H]21 81.9%
CC(C)NC(=O)Nc1ccc2c(c1)C(=O)N(C)[C@@H]1CC[C@H](CC(=O)NCC3CCCCC3)O[C@@H]1CO2 -5.5%
C[C@H](O)C#Cc1ccc2c(c1)O[C@@H](CN(C)Cc1cccnc1)[C@H](C)CN([C@H](C)CO)S2(=O)=O 46.1%
CNC(=O)C[C@@H]1CC[C@@H]2[C@H](COc3ccc(NC(=O)Nc4ccccc4)cc3C(=O)N2C)O1 7.48%
CNC(=O)C[C@H]1CC[C@H]2[C@@H](COc3ccc(NC(=O)c4cccc(OC)c4)cc3C(=O)N2C)O1 3.49%
Cn1cnc(S(=O)(=O)N2C[C@@H](O)COC[C@@H]3O[C@H](CC(=O)NCc4ccc(F)cc4)CC[C@H]32)c1 -30.6%
C[C@@H](O)C#Cc1ccc([C@@H]2[C@H]3CN(C(=O)c4ccc5c(c4)OCO5)CCCCN3[C@H]2CO)cc1 71.8%
CN1c2ccc(-c3ccc(C#N)cc3)cc2[C@@H]2[C@@H](CCN2C(=O)C2CCCCC2)[C@H]1CO 50.3%
O=C(C[C@@H]1CC[C@H]2[C@@H](COC[C@@H](O)CN2C(=O)c2ccc3c(c2)OCO3)O1)NC1Cc2ccccc2C1 -11.4%
C[C@@H]1CN([C@H](C)CO)C(=O)c2cc(NC(=O)Nc3ccccc3)ccc2O[C@H]1CN(C)Cc1ccc(Cl)c(Cl)c1 -217%
COCC(=O)Nc1ccc2c(c1)OC[C@@H](C)N(Cc1cocn1)C[C@@H](C)[C@@H](OC)CN(C)C2=O -2.18%
CO[C@H]1CN(C)C(=O)c2ccc(NC(=O)C3CC3)cc2OC[C@@H](C)N(C(=O)CN2CCOCC2)C[C@H]1C -43.7%
Cc1noc(C)c1S(=O)(=O)N(C)C[C@@H]1Oc2ccc(NC(=O)Cn3cnnn3)cc2CC(=O)N([C@@H](C)CO)C[C@@H]1C -16.4%
COc1ccc(S(=O)(=O)N2C[C@@H](O)COC[C@H]3O[C@H](CC(=O)N[C@H]4CCN(Cc5ccccc5)C4)CC[C@@H]32)cc1 77.6%
Cc1cccc(S(=O)(=O)N2CCCCN3[C@@H](CO)[C@H](c4ccc(-c5cccnc5)cc4)[C@@H]3C2)c1 12.6%
COc1ccccc1C(=O)Nc1ccc2c(c1)C(=O)N(C)C[C@@H](OC)[C@@H](C)CN(CC1CC1)[C@@H](C)CO2 21.2%
C[C@@H]1CN([C@@H](C)CO)C(=O)c2cc(NC(=O)C3CCCCC3)ccc2O[C@@H](C)CCCCO[C@H]1CN(C)C(=O)CCC(F)(F)F 29.9%
CO[C@@H]1CC[C@H]2CCOc3c(C#N)cccc3C(=O)N(C)C[C@@H](OC)[C@H](C)C(=O)N(C)C[C@@H]1O2 20.8%
C[C@@H]1CCCCO[C@@H](CN(C)Cc2ccc(C(F)(F)F)cc2)[C@H](C)CN([C@H](C)CO)C(=O)c2cc(NS(=O)(=O)c3ccc(F)cc3)ccc2O1 56.1%
COc1ccccc1NC(=O)N1C[C@H](O)COC[C@H]2O[C@H](CC(=O)NCCc3ccccc3)CC[C@@H]21 -5.34%
COc1ccc(S(=O)(=O)N(C)C[C@@H]2OCCCC[C@@H](C)Oc3ccc(N(C)C)cc3C(=O)N([C@@H](C)CO)C[C@@H]2C)cc1 46.8%
O=C(Nc1ccccc1F)N1C[C@@H]2[C@H](c3ccccc31)[C@@H](CO)N2C(=O)Nc1ccccc1 8.53%

inhibition, active:
C[C@@H]1CN([C@H](C)CO)C(=O)Cc2cc(NC(=O)Cc3ccccc3)ccc2O[C@H]1CN(C)Cc1ccc(Oc2ccccc2)cc1 99.8%
C[C@@H]1CN([C@H](C)CO)C(=O)c2cc(/C=C/c3ccccc3)cnc2O[C@@H]1CN(C)Cc1ccncc1 96.3%
Cc1cccc(-c2ccc([C@H]3[C@@H](CO)N4CCCCN(Cc5cncnc5)C[C@H]34)cc2)c1 104%
OC[C@@H]1Nc2ccc(-c3cccc(F)c3)cc2[C@H]2[C@@H]1CCN2Cc1ccncc1 115%
COCC(=O)N1[C@H](CO)[C@@H](c2ccc(C#Cc3ccccc3F)cc2)[C@@H]1C#N 97.7%
C[C@@H]1CCCCO[C@H](CN(C)C(=O)CCC(F)(F)F)[C@H](C)CN([C@H](C)CO)C(=O)c2cc(NS(C)(=O)=O)ccc2O1 107%
COc1ccccc1C#Cc1ccc([C@@H]2[C@H](CO)N3CCCCN(C(=O)C4CC4)C[C@@H]23)cc1 110%
C[C@@H]1CN([C@@H](C)CO)C(=O)CCCn2cc(nn2)CO[C@@H]1CN(C)S(=O)(=O)c1ccccc1F 112%
Cc1ccc(-c2cnc3c(c2)C(=O)N([C@@H](C)CO)C[C@@H](C)[C@H](CN(C)Cc2ccccc2F)O3)cc1 111%
N#C[C@@H]1[C@@H](c2ccccc2)[C@@H](CO)N1C(=O)Cc1ccccc1 105%
